N-glyco inh – increase of ERlucT glycosylation luciferase signal, primary screen, N-linked glycosylation inhibitor project, D54 ERlucT cells, luminescence, set 2; D54 ERlucT glycosylation luciferase reporter, 24 h; percent of 100 nM tunicamycin response; reporter increase, % at 12.5 µM; 0.23% of 360,000 active;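 active means mean luciferase reporter signal, scaled so untreated is 0 and the glycosylation-blocking control 100, at or above a set limit in every replicate; inconclusive means mean reaches the limit but not every replicate does; inactive means mean below the limit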;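 further: luciferase carries N-glycosylation sites so blocking glycosylation raises the light; 0% = median of neutral control wells and 100% = median of 100 nM tunicamycin wells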
DENV2 CPE – inhibitors of DENV2 cytopathic effect, primary screen, cell-based, plate reader, single concentration. CPE inhibition, % at 9.99 µM. DENV2-infected cells, cytopathic effect rescue. 1.7% of 350,000 active. AID 651640, 2012; in the data active means CPE inhibition above about 20%, passing the limit was not always enough; inconclusive means no clear call, values can overlap the other calls; tested in BHK-21 cells;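 further: 0% = median of neutral control wells and 100% = median of positive control wells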
PglD inh – C. jejuni PglD acetyltransferase inhibitors, primary screen, biochemical, DTNB colorimetric, single point | purified PglD enzyme, DTNB colorimetric CoA detection | inhibition, % at 12.5 µM | 0.098% of 360,000 active; in the data active means inhibition above about 16%, passing the limit was not always enough; inconclusive means no clear call, values can overlap the other calls
Rtt109 HAT inh – inhibitors of C. albicans Rtt109/Vps75 HAT, primary screen, biochemical, ThioGlo CoA-SH fluorescence, plate reader; Histone acetyltransferase RTT109 (Candida albicans (strain SC5314 / ATCC MYA-2876)), …; AID 540336, 2011; purified Rtt109/Vps75, 4 h; inhibition, % at 34.9 µM; 0.16% of 330,000 active;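 active means inhibition of at least 50% in every replicate; inconclusive means best replicate reaches 50% inhibition but some replicates fall short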
Target sequence (Q5AAJ8 whole entry, looked up): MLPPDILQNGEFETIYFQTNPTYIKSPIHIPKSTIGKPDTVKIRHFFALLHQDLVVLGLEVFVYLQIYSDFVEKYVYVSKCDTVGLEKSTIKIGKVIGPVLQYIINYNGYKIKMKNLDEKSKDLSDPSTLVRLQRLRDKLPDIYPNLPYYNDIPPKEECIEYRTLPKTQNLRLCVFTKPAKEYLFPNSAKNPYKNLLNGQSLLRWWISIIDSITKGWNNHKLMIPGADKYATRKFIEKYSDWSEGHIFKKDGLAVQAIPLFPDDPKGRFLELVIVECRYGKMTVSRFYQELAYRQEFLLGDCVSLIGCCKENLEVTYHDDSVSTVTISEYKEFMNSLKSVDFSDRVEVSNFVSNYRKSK
An asterisk follows results filed as active; ? = inconclusive; / = not tested or not shown; ! = not confirmed by another sample. The sample as a whole holds a higher share of hits than the screen did.

SMILES	N-glyco inh	DENV2 CPE	PglD inh	Rtt109 HAT inh
C[C@H](CO)N1C[C@H](C)[C@H](CN(C)S(=O)(=O)c2ccc(Cl)cc2)OCCCC[C@H](C)Oc2ccc(NC(=O)NC3CCCCC3)cc2C1=O	/	50*	-3	/
C[C@H]1CN([C@@H](C)CO)C(=O)c2cc(NC(=O)Cc3cn(C)c4ccccc34)ccc2O[C@@H]1CN(C)Cc1ccc(Oc2ccccc2)cc1	/	?	4	/
O=C(c1ccccc1F)N1CC(=O)N2[C@H](C1)[C@@H](c1ccc(C#Cc3ccccc3)cc1)[C@@H]2CO	/	-6	/	/
CC(C)c1ccc(/C=N/N2CCN(c3ccccn3)CC2)cc1	1	47*	7	-6
COc1ccc(-c2ccc3c(c2)[C@H]2[C@H](CCN2C(=O)CN2CCOCC2)[C@@H](CO)N3)cc1	/	100*	1	/
CCc1ccccc1NC(=O)c1cnc2n(c1=O)CCS2	1	35*	2	-6
C[C@H]1CCCCO[C@H](CN(C)C(=O)Nc2ccc(F)cc2)[C@@H](C)CN([C@@H](C)CO)C(=O)c2cc(NS(=O)(=O)c3cccs3)ccc2O1	/	27*	6	/
CCCNC(=O)Nc1ccc2c(c1)OC[C@@H](C)N(S(C)(=O)=O)C[C@@H](C)[C@H](OC)CN(C)C2=O	/	43*	/	/
COc1ccc2c3c(n(C)c2c1)[C@@H](CO)N(C(=O)NC1CCCCC1)CC31CN(C)C1	/	32*	/	/
COc1ccccc1CNC(=O)c1cc2ccccc2o1	-1	-3	7	-2
COc1ccc(S(=O)(=O)Nc2ccc3c(c2)C(=O)N([C@@H](C)CO)C[C@@H](C)[C@@H](CN(C)Cc2ccc(C(=O)O)cc2)OCCCC[C@H](C)O3)cc1	/	26*	1	/
COc1cccc(C(=O)Nc2ccc3c(c2)C(=O)c2ccccc2C3=O)c1	34*	/	/	50*
C[C@H]1CCCCO[C@H](CN(C)Cc2ccc(C(=O)O)cc2)[C@@H](C)CN([C@@H](C)CO)C(=O)c2cc(NC(=O)NC3CCCCC3)ccc2O1	/	1	0	/
Cc1ccc(S(=O)(=O)Nc2ccc3c(c2)C(=O)N([C@H](C)CO)C[C@@H](C)[C@@H](CN(C)C(=O)NC(C)C)OCCCC[C@H](C)O3)cc1	/	11	4	/
C[C@@H]1CCCCO[C@@H](CN(C)Cc2ccc(C(=O)O)cc2)[C@@H](C)CN([C@@H](C)CO)C(=O)c2cc(NC(=O)CCC(F)(F)F)ccc2O1	/	-4	4	/
Cc1ccccc1S(=O)(=O)N1C[C@@H](O)COC[C@@H]2O[C@H](CC(=O)N3CCCCC3)CC[C@H]21	/	110*	-4	/
CC(=O)N(C)C[C@@H]1Oc2ncc(C#CCC3CCCC3)cc2C(=O)N([C@H](C)CO)C[C@H]1C	/	1	0	/
CO[C@@H]1CN(C)C(=O)c2ccc(NC(=O)c3ccccc3)cc2OC[C@H](C)N(C(=O)CN(C)C)C[C@@H]1C	/	34*	-3	/
FC(F)(F)c1ccccc1CN1CCCc2nc(-c3ccccc3)ccc21	/	-2	/	/
COc1cccc(-c2ccc(C3[C@H]4CNC[C@@H]3N4Cc3cccnc3)cc2)c1 (stereo partly drawn)	/	28*	/	/
COc1ccc(OC)c(/C=N/NC(=O)c2cc3c(OC)cccc3[nH]2)c1	-6	5	/	14
Cc1noc(C)c1S(=O)(=O)Nc1ccc2c(c1)C(=O)N([C@@H](C)CO)C[C@H](C)[C@H](CN(C)Cc1ccc(C(=O)O)cc1)OCCCC[C@@H](C)O2	/	50*	11	/
CCOC(=O)C1CCN(c2c(C(=O)c3ccccc3)cnc3ccc(Cl)cc23)CC1	0	34*	-1	-4
Cc1noc(C)c1NC(=O)N(C)C[C@@H]1OCCCC[C@H](C)Oc2ccc(NC(=O)NC(C)C)cc2C(=O)N([C@H](C)CO)C[C@@H]1C	/	0	1	/
CC1(c2nnnn2Cc2ccccc2)CCC(=O)N1CCOc1ccccc1 (stereo not drawn)	/	92*	/	/
SMILES	N-glyco inh	DENV2 CPE	PglD inh	Rtt109 HAT inh
CN(Cc1ccccc1)c1ccc(C(CC(N)=O)NC(=O)Cc2ccc(Br)cc2)cc1[N+](=O)[O-] (stereo not drawn)	5	136*	-2	-4
CCN(CC)C(=O)C1=C(C)N(CCCN2CCCC2=O)C(=O)C(CC(=O)NCC2CCCCC2)C1 (stereo not drawn)	1	74*	-3	/
O=C(COC(=O)CN1C(=O)C2CCCCC2C1=O)Nc1cc(S(=O)(=O)N2CCOCC2)ccc1Cl (stereo not drawn)	1	88*	/	0
Cc1noc(C)c1S(=O)(=O)Nc1ccc2c(c1)C(=O)N([C@H](C)CO)C[C@H](C)[C@H](CN(C)Cc1ccncc1)OCCCC[C@@H](C)O2	/	26*	0	/
C[C@@H]1CN([C@@H](C)CO)C(=O)c2cc(C#CCN(C)C)cnc2O[C@H]1CN(C)Cc1ccc(-c2ccccc2)cc1	/	-3	-2	/
COc1ccc(S(=O)(=O)Nc2ccc3c(c2)C(=O)N([C@H](C)CO)C[C@H](C)[C@@H](CN(C)CC2CCCCC2)OCCCC[C@@H](C)O3)cc1	/	-3	-1	/

Source: PubChem BioAssay
